High-throughput results from PubChem BioAssay.
Nrf2 block = inhibitors of Nrf2 signaling. A549 ARE-Fluc reporter, luciferase luminescence, 18-24 h. Potency, µM (doses to about 46 µM), inactives show top-dose activity change, negative = inhibition, actives largely listed as inhibitors. 360,000 compounds, 2.1% hits. AID 504444; note: potency is the fitted concentration of half-maximal effect; % is set by controls: 0 for no effect and ±100 for the full control effect; nearly all actives have a fitted effect of over 60% in size
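In this cell-based qHTS, ARE-driven firefly luciferase in A549 cells reports Nrf2 activity; the luminescent signal after BugLite lysis is the measured value, with a prior CellTiter-Fluor read for cell health.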
IL2 activator = activates IL-2 in a cell-based reporter assay. IL-2 activation reporter assay, cell-based qHTS; stimulated with anti-CD3/CD4/CD28 beads; in transgenic mouse T cells. activation, % (series mostly up to about 46 µM). 360,000 compounds, 0.065% hits; in the data active = activation above about 50%; inconclusive = mostly about 30% to 49%; note: 0% is about no effect
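Readout: EGFP and DsRed signals by fluorescent plate cytometry. Unstimulated transgenic mouse T cells received compound 60 min before antibody-bead stimulation, then incubated 18 h at 37 degrees C.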
Nrf2 ARE act = activates Nrf2 signaling; AREc32 ARE-luciferase reporter (MCF7-derived line), luminescence, 24 h; AID 624171; 410,000 compounds, 0.31% hits; Potency, µM (titrated, usually from 46.1 µM), inactives show at the top dose activation, most hits filed as activators; note: potency is the fitted concentration of half-maximal effect; % of control where 0% means no effect; nearly all actives have a fitted effect of over 65% in size
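Reporter line AREc32 (ARE-Fluc), seeded overnight in OPTI-MEM with 5% FBS; compound pin-transferred, 24 hr at 37 deg C, 5% CO2; luminescent read-out.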
A549 viability = kills or reduces viability of A549 cells in Nrf2 counter-screen; A549 ARE-Fluc cells, CellTiter-Fluor viability, 18-24 h; Potency, µM (titrated, usually from 46 µM), for inactives: at the top dose activity change, negative = cytotoxicity, usual class: inhibitors; 390,000 compounds, 0.16% hits; note: potency is the fitted concentration of half-maximal effect; % is set by controls: 0 for no effect and ±100 for the full control effect
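A549 ARE_Fluc cells in 5% FBS OPTI-MEM were exposed to compounds in concentration-response for 18-24 h at 37 deg C. Viability was read by CellTiter-Fluor fluorescence (Ex 405/Em 525) after 30 min, before the luciferase read.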
An asterisk follows results filed as active; u = inconclusive; x = not tested or not shown; [ ] = remark or other dose. Most compounds without a hit are left out; they make up all but 2.3% or so of the library. Unless noted, calls come from the whole dose curve; as a rule, active = well fitted curve in the direction sought with a large enough effect; inconclusive = small, poorly fitted or top-dose-only effect, or another doubt; inactive = no such curve, though single readings can be large; an effect the other way counts as inactive or inconclusive.

SMILES	Nrf2 block	IL2 activator	Nrf2 ARE act	A549 viability
FC(F)Oc1ccc(NC(=S)NCc2ccccc2)cc1Cl	23µM*	-2	0%	u
Cc1nc2ccc(NS(=O)(=O)c3c(C)c(C)cc(C)c3C)cc2s1	15µM*	0	-1%	-11%
CC(=O)N1CCc2c(sc3c2c(=O)n(Cc2ccccc2)c(=O)n3Cc2ccc(C)cc2)C1	3%	x	0%	1%
Cn1c(=O)n(Cc2ccccc2)c(=O)c2c1nc1n2CCCN1CCc1ccccc1	29µM*	0	0%	-25%
N#Cc1nc(N2CCCCC2)nc(N2CCOCC2)n1	u	-1	0%	-7%
O=C(O)COc1ccc(/C=N/n2cnc3scc(-c4cccs4)c3c2=O)cc1	8%	1	4%	5%
O=C(Oc1ccccc1N1C(=O)C2CCCCC2C1=O)c1ccccc1F (configuration not stated)	-1%	2	5%	-7%
CO/N=C/c1ccc(N2CCN(C(=O)c3cccc(C(F)(F)F)c3)CC2)c([N+](=O)[O-])c1	u	-3	1%	u
O=C(CCl)N(c1ccccc1)c1c[nH]c2ccccc12	-13%	-6	u	-2%
CCS(=O)(=O)Nc1ccc(-c2cc(-c3ccccc3)c3cc(C)ccc3n2)cc1	23µM*	0	7%	u
CCN(CCCNC(=O)c1nn(-c2ccc(OC)c(Cl)c2)c(=O)c2c1c1ccccc1n2C)c1cccc(C)c1	8%	x	3%	1%
O=C(Nc1ccc2c(c1)OCO2)c1ccc(S(=O)(=O)NCC2CCCO2)cc1 (configuration not stated)	-18%	-5	4%	8%
CCOc1ccc(C2C(=O)N(C3CCCCC3)CC(=O)N2C2CCCC2)cc1OC (configuration not stated)	x	x	1%	2%
COc1ccccc1CNC(=O)C(CC(C)C)N1Cc2ccccc2C1=O (configuration not stated)	17%	x	3%	1%
COc1cccc(-c2ccc3c(N)c(C(=O)Nc4ccccc4C)sc3n2)c1	x	x	0%	u
COc1nnc(-c2ccc(C)c(S(N)(=O)=O)c2)c2ccccc12	-9%	0	3%	-5%
C=C1C(=O)O[C@H]2[C@H]1[C@H](OC(=O)/C(C)=C\C)C[C@]1(CO1)[C@@H]1[C@H](OC(C)=O)C=C(C)[C@]21O	-4%	-5	16µM*	-5%
COc1ccccc1NC(=O)c1ccc(NC(=O)c2ccco2)cc1	u	0	3%	4%
O=S(=O)(c1ccc(Cl)c(NC(=S)N/N=C/c2c(F)cccc2F)c1)N1CCOCC1	-17%	-3	14%	-18%
Cc1ccc(NC(=O)COc2ccccc2C(N)=O)cc1S(=O)(=O)N1CCCCCC1	5.2µM*	-1	-1%	u
CCOc1ccc(C(=O)CC(C(=O)O)N2CCCCC2)cc1 (configuration not stated)	-20%	-1	16µM*	-7%
Cc1ccc(C(=O)N2CCN(c3ccc(NC(=O)COc4ccccc4C)cc3)CC2)cc1	21µM*	-4	0%	u
COc1ccc(OC)c(-c2nnc3n2N=C(c2ccc(OC)c(OC4CCCC4)c2)CS3)c1	18µM*	0	-1%	-18%
Cc1cc(C)cc(N(CC(=O)NC2CCCCC2)C(=O)CCCC(=O)Nc2ccccn2)c1	21µM*	-1	0%	u
CC(=O)Nc1ccc(SCC(=O)c2cc(C)n(-c3ccccc3)c2C)cc1	u	0	3%	0%
SMILES	Nrf2 block	IL2 activator	Nrf2 ARE act	A549 viability
Cc1[nH]n(-c2ccccc2)c(=O)c1/C=N/NC(=O)c1cccc(F)c1	7.3µM*	-1	0%	-27%
O=C(OCC#CCSc1nnc(-c2ccccc2)o1)c1ccc(F)cc1	16%	x	x	-1%
CC1(C)CC[C@]2(C(=O)O)CC[C@]3(C)C(=CC[C@@H]4[C@@]5(C)CC[C@H](O[C@@H]6O[C@H](C(=O)O)[C@@H](O)[C@H](O[C@@H]7OC[C@H](O)[C@H](O)[C@H]7O)[C@H]6O)C(C)(C)[C@@H]5CC[C@]43C)[C@@H]2C1	21µM*	-1	-3%	u
Cc1ccccc1CSc1nc2n(n1)C(c1cccs1)C1=C(CCCC1=O)N2 (configuration not stated)	u	-2	2%	-28%
COc1ccc(C(=O)c2c(C(F)(F)F)oc3c2C(=O)c2ccccc2C3=O)cc1	x	0	-3%	7.3µM*
N#Cc1nc(N)nc(N2CCCCC2)n1	18µM*	x	x	1%
Cc1ccccc1OCC(=O)N(Cc1ccc(C(C)C)cc1)C1CCS(=O)(=O)C1 (configuration not stated)	-28%	x	5%	-13%
Cc1ccc2nc(-c3ccc(NC(=O)COc4ccc(Cl)c(C)c4)cc3)sc2c1	u	x	6%	4%
CC(=O)c1cc(-c2ccccc2)n(CCC(=O)Nc2ccc(C(C)C)cc2)c1C	x	x	-2%	u
Cc1ccc(NS(=O)(=O)c2cccc(C(=O)Nc3cccnc3)c2)c(C)c1	8.2µM*	-1	3%	-9%
CC(=O)c1ccc(NC(=O)N2CCN(c3cccc(Cl)c3)CC2)cc1	9.2µM*	-1	-1%	-7%
Fc1cccc(Cl)c1Cn1nnc2c(NCc3ccncc3)ncnc21	23µM*	2	1%	-1%
O=C(CNC(=O)c1ccc2n[nH]nc2c1)OC(C(=O)Nc1cc(C(F)(F)F)ccc1Cl)c1ccccc1 (configuration not stated)	-20%	x	x	3%
O=S(=O)(Nc1nc2ccccc2nc1N1CCN(c2ccccc2)CC1)c1ccc(F)cc1	26µM*	0	-1%	u
CCOc1cc(-c2ccc3c(c2)OCO3)cc(=[O+]CC)c2c(C)oc(C)c12	8%	x	x	0%
Cc1noc(C)c1-c1ccc2ncnc(NCc3ccccc3F)c2c1	21µM*	x	x	3%
CCN=C1S/C(=C\c2cn(CC)c3ccccc23)C(=O)N1CC	u	-4	12%	-1%
CC1=C(C(=O)Nc2ccccc2)C(c2cccc(O)c2)n2nc(-c3ccccc3Cl)nc2N1 (configuration not stated)	-3%	x	11%	-5%
O=C(Nc1ccc(Cl)c(Cl)c1)Nc1nnc(CSc2ccccc2)s1	7.3µM*	3	2%	u
Cc1nc(SCc2ccccc2)c2ccsc2n1	-24%	-4	u	-1%
CCN(CC)S(=O)(=O)c1ccc2oc(C(=O)N(C)Cc3ccccc3)c(C)c2c1	-2%[9.27 µM]	x	4%	1%
Cc1c(CCC(=O)O)c(=O)oc2cc(OCc3ccccc3Br)ccc12	21µM*	0	-2%	-6%
Cc1ccc(S(=O)(=O)Nc2ccc3nc(N)sc3c2)cc1	7.3µM*	0	0%	-18%
Cc1cccc(NC(=O)Cc2csc(COc3cccc(C)c3)n2)c1	-2%	x	4%	-2%
O=C(O)COc1ccc(-c2nccc(-c3ccccn3)n2)cc1	2.1µM*	4	-1%	-1%
Cc1sc(NC(=O)c2ccco2)c(CN2CCCCC2)c1C	18%	-2	8.9µM*	9%
CCCc1nnc(NC(=O)c2cc(=O)c3cc(C)c(C)cc3o2)s1	9%	x	0%	1%
CCCCn1cc(S(=O)(=O)c2ccc(C)c(C)c2)c(=O)c2cc(F)c(N(CC)CC)cc21	26µM*	x	-1%	-26%
